# Only some compounds are listed: those with a hit (about 0.82% of all), similar ones and a draw of the others.
# RecA splice inh – inhibitors of M. tuberculosis RecA intein splicing. P9WHJ3. cell-free RecA intein splicing, fluorescence. inhibition, % (test concentration not listed). hit rate 0.75% among 290,000; in the data active = inhibition above about 30%
# Mtb UGM inh – Mtb UDP-galactopyranose mutase inhibition | P9WIQ1 | purified UGM, fluorescence polarization probe displacement | inhibition, % at 10 µM | hit rate 0.06% among 320,000 | AID 504406; in the data active = inhibition above about 10%, passing the limit was not always enough
# Target sequence (P9WIQ1 whole entry, looked up): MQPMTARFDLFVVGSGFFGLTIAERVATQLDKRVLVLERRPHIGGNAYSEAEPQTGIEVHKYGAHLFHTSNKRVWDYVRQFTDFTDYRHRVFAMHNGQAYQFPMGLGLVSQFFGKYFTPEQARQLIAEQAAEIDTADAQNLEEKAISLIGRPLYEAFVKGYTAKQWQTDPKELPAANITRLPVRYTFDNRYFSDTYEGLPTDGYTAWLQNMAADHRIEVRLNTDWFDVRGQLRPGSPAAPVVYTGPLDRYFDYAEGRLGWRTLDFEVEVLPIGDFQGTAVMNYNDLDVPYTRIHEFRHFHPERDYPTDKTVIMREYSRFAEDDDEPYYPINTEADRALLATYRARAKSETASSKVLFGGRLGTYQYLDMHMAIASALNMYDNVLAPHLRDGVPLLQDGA
# Rv3671c inh – inhibits the M. tuberculosis serine protease Rv3671c; hit rate 0.048% among 320,000; P9WHR9; inhibition, % at 5.96 µM; in the data active = inhibition above about 38%;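 also: extracellular domain of Rv3671c used as enzyme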
# BioA inh – inhibitors of Mycobacterium tuberculosis BioA enzyme; purified M. tuberculosis BioA enzyme, plate reader; inhibition, % at 9.99 µM; hit rate 0.096% among 360,000; AID 602481; in the data active = inhibition above about 40%
# Y pestis TopoI – blocks Yersinia pestis topoisomerase I activity; Y. pestis Topo-I cleavage product accumulation, plate reader; activity, % at 10 µM; hit rate 0.064% among 360,000; AID 504884; in the data active = activity above about 50%, passing the limit was not always enough
# FadD28 FP inh – M. tuberculosis FadD28 bisubstrate binding inhibition; FadD28 bisubstrate probe binding, fluorescence polarization; inhibition, % at 12.5 µM; hit rate 0.22% among 360,000; in the data active = inhibition above about 8.5%, passing the limit was not always enough
# A number is an active result; i = inactive; nt = no result shown.
SMILES,RecA splice inh,Mtb UGM inh,Rv3671c inh,BioA inh,Y pestis TopoI,FadD28 FP inh
COc1ccc(S(=O)(=O)N2C[C@@H](O)COC[C@@H]3O[C@H](CC(=O)NCc4ccc(Cl)c(Cl)c4)CC[C@H]32)cc1,nt,nt,nt,i,nt,nt
C#CCOCCOCCOCCNc1nc(N2CCN(C(=O)CCCCCCCCCCNC(=O)[C@H]([C@@H](C)CC)n3cc(CCCCCN)nn3)CC2)nc(N2CCN(C(=O)CCCCCCCCCCNC(=O)[C@H]([C@@H](C)CC)n3cc(CCCCN=C(N)N)nn3)CC2)n1,nt,i,i,i,105,i
COc1ccc(OC)c(N2C(=O)C(Cl)=C(N3CCOCC3)C2=O)c1,70,i,i,i,i,i
CC(=O)NS(=O)(=O)c1ccc(N=c2ssc3c2-c2ccc(C)cc2NC3(C)C)cc1,i,i,i,nt,i,14
Cc1ccc(S(=O)(=O)N2CCN(C(=O)c3cc4c(s3)CCCC4)CC2)c(C)c1,nt,i,i,i,i,i
O=C(c1ccccc1)[C@@H]1[C@@H](C(=O)c2ccc(F)cc2)[C@@]2(C(=O)Nc3ccccc32)[C@H]2c3ccccc3C=CN12,31,i,i,i,i,i
COc1ccccc1NC(=O)N[C@@H]1CC[C@@H](CCn2cc(-c3ccccc3)nn2)O[C@H]1CO,nt,nt,nt,i,nt,nt
CC(C)OCCCn1c(=NC(=O)c2ccncc2)c(C#N)cc2c(=O)n3ccccc3nc21,nt,38,i,i,i,i
CC(=O)[C@@H]1[C@@H](C(=O)c2ccccc2)[C@]2(C(=O)Nc3ccccc32)[C@H]2C=Cc3cc(F)ccc3N12,i,i,i,nt,i,i
C[C@@H]1CN([C@@H](C)CO)C(=O)Cc2cc(NC(=O)C3CCCCC3)ccc2O[C@@H]1CN(C)Cc1ccc(C(=O)O)cc1,nt,nt,nt,i,nt,nt
COc1ccc(C(C[N+](=O)[O-])c2c(C)cc3ccccn23)cc1 (centres undefined),i,i,i,i,i,i
CC(C)NC(=O)Nc1ccc2c(c1)C(=O)N([C@@H](C)CO)C[C@@H](C)[C@H](CN(C)CC1CCCCC1)OCCCC[C@@H](C)O2,nt,nt,nt,i,nt,nt
C[C@@H]1CCCCO[C@@H](CN(C)Cc2ccccc2)[C@H](C)CN([C@H](C)CO)C(=O)c2cc(NC(=O)c3ccccc3)ccc2O1,nt,nt,nt,i,nt,nt
COC(=O)C1=C(c2ccc(-c3ccccc3)c(F)c2)C[C@@H]2CC[C@H]1N2C(=O)NCc1ccco1,nt,i,i,i,56,i
COc1cc(/C=N/NC(=O)c2cc3ccccc3cc2O)ccc1OCCN1CCCCC1,i,i,i,nt,i,i
O=C(O)CCC(=O)Nc1ccc(C(=O)OCC(=O)c2ccc(Cl)cc2)cc1,i,i,i,i,i,15
CC1(C)CC(CCNC(=O)CCl)(c2ccccc2)CCO1 (centres undefined),32,i,i,i,i,i
CCCCC1=CC2=CC(=O)C(C)(OC(=O)c3cnc4ccccc4n3)C(=O)C2=CO1 (centres undefined),34,i,i,nt,nt,nt
[N-]=[N+]=Nc1ccccc1C[C@]1(C(=O)N2CCCCC2)N=C(c2ccc(OCCCO)cc2)O[C@H]1c1ccccc1,nt,nt,nt,i,nt,nt
COC1C(OC(=O)c2ccc(C)[nH]2)C(O)C(Oc2ccc3c(O)c(NC(=O)c4ccc(O)c(CC=C(C)C)c4)c(=O)oc3c2Cl)OC1(C)C (centres undefined),nt,i,i,i,i,20
COCCn1c(C)cc(/C=N/NC(=O)c2cc3ccccc3cc2O)c1C,nt,i,i,nt,i,11
O=C(CCl)Nc1cccc(-c2cnc3ccccc3n2)c1,46,i,i,i,i,i
Cc1ccc(S(=O)(=O)N(C)C[C@@H]2Oc3c(NC(=O)c4ccc(-c5nccs5)cc4)cccc3C(=O)N([C@@H](C)CO)C[C@@H]2C)cc1,nt,nt,nt,i,nt,nt
C[C@@H](NC(=O)[C@@H]1N[C@@H]2c3ccc(C4=CCCCC4)c(=O)n3C[C@@H]2[C@H]1CO)c1ccccc1,nt,nt,nt,i,nt,nt
Cc1ccc(-n2c(C)cc(C(=O)Cn3nc(C(=O)O)c4ccccc4c3=O)c2C)cc1,nt,i,i,nt,79,i
SMILES,RecA splice inh,Mtb UGM inh,Rv3671c inh,BioA inh,Y pestis TopoI,FadD28 FP inh
O=C1/C(=C/Nc2cccc([N+](=O)[O-])c2)CCc2ccccc21,60,i,i,i,i,i
Cc1nn(Cc2ccccc2)c(C)c1NC(=O)Cn1nc([N+](=O)[O-])c(Cl)c1C,nt,i,i,i,i,i
CCOC(=O)c1ccc(N2C(=O)c3n[nH]c(-c4ccco4)c3C2c2ccc([N+](=O)[O-])cc2)cc1 (centres undefined),32,i,i,i,i,i
Cc1noc(C)c1NC(=O)N(C)C[C@H]1Oc2ccc(NS(=O)(=O)c3cn(C)cn3)cc2CC(=O)N([C@H](C)CO)C[C@H]1C,nt,nt,nt,i,nt,nt
O=C(N(c1ccccc1)c1ccccc1)N(c1ccccc1)c1ccccc1,i,i,i,i,i,i
CCOc1ccc(/C=C2\N=C(c3cccs3)OC2=O)cc1OC,i,38,i,nt,nt,nt
CNCC(O)CN(c1ccccc1)c1ccccc1 (centres undefined),40,i,i,nt,i,i
O=c1[nH]nc(CNc2ccc(C(F)(F)F)cc2)c2ccccc12,i,i,i,i,i,i
Cc1cccc(Cn2c(C(=O)OC(C)C)cc3c2ccn3C)c1,i,i,i,i,54,i
CC(=O)N(c1ccc(Cl)cc1)c1cn(C(C)=O)c2ccccc12,i,i,i,i,i,i
CCC(=O)Nc1ccc2c(c1)OC[C@H](C)N(C(=O)C1CCC1)C[C@H](C)[C@H](OC)CN(C)C2=O,nt,nt,nt,i,nt,nt
COc1ccccc1C#Cc1cnc2c(c1)C(=O)N([C@@H](C)CO)C[C@@H](C)[C@H](CN(C)C(=O)CC1CC1)O2,nt,nt,nt,i,nt,nt
O=C(CSc1nnc(Cc2ccccc2)o1)Nc1ccccc1,i,i,i,nt,i,i
COC(=O)CN1C(=O)C(O)(CC(=O)c2ccc(Cl)cc2)c2ccccc21 (centres undefined),nt,i,i,i,i,i
Cc1cc(C(=O)Cn2nc(C(=O)O)c3ccccc3c2=O)c(C)n1-c1ccc(OC(F)F)cc1,i,i,i,nt,68,i
Cc1[nH]n(-c2ccccc2)c(=O)c1-c1ccccc1,i,i,i,i,i,i
O=C(C[C@H]1CC[C@@H]2[C@H](COC[C@@H](O)CN2Cc2nccs2)O1)NCc1ccc(Cl)cc1,nt,nt,nt,i,nt,nt
O=S(=O)(O)c1cccc2cccc(Nc3ccccc3)c12,i,i,i,i,i,81
Cc1cc(C(C)(C)C)cc(S(=O)(=O)Nc2ccc(O)c(C(=O)O)c2)c1C,i,17,i,nt,i,i
O=C1c2cccc3c(N4CCCCC4)ccc(c23)C(=O)N1c1ccccn1,i,10,i,i,i,i
Cc1ccc(NC(=O)COC(=O)CCC2CCCC2)c(Br)c1,nt,i,i,nt,70,i
CN1C(=O)NC(c2ccccc2[N+](=O)[O-])C2=C1CC(C)(C)CC2=O (centres undefined),i,i,i,nt,i,i
CCN(CC)c1ccc(/C=N/NC(=O)c2ccc3nc[nH]c3c2)c(O)c1,nt,i,i,i,i,27
O=C(CCN1C(=O)/C(=C\c2ccco2)SC1=S)Nc1ccc(C(=O)O)c(O)c1,i,i,i,i,i,15
CN1C(=O)c2cc(NS(=O)(=O)c3ccc(F)cc3)ccc2OC[C@H]2O[C@@H](CC(=O)O)CC[C@@H]21,nt,nt,nt,i,nt,nt
CC(C)c1cn(CC[C@H]2CC[C@@H](NS(=O)(=O)c3ccccc3)[C@H](CO)O2)nn1,nt,nt,nt,i,nt,nt
Cc1[nH]nc2c1C(c1ccc(-c3ccccc3C#N)o1)C(C#N)=C(N)O2 (centres undefined),65,i,i,i,i,i
O=c1c2nncn2c2cc(C(F)(F)F)ccc2n1CCNc1ncc(C(F)(F)F)cc1Cl,i,i,i,i,i,i
